This note sets out measurements from PubChem BioAssay.

The structures appear in SMILES notation. Where “and” joins values, the source holds several entries; their conditions need not be identical. Equal entries are not always repeated. For some assays here: Results with a measured potency or affinity are listed apart. Calls of active or inactive are those of the source. Unless noted, no rule for the calls is given here.

The nature of assay [1]: liver-stage malaria parasite growth inhibition, primary screen, cell-based, HepG2, luciferase luminescence, HepG2 viability (AID 624349; in the data active = parasite load remaining mostly below about 12%, no sharp cut-off; inactive = mostly above about 10%;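 also: 100% = mean of DMSO negative control wells on the same plate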). The note with it: P. berghei liver stage in HepG2, luciferase luminescence, concentration not given here; parasite load remaining: stronger effect = lower value; viability: measured here: HepG2 viability without parasites.
Assay [2] has as its target 6-phosphogluconate dehydrogenase, decarboxylating (Homo sapiens) (UniProt P52209). As to the kind of experiment: 6PGD enzyme inhibitors, primary screen, biochemical, human, recombinant enzyme, NADPH absorbance (AID 1159550;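 active = at least 20% inhibition of 6-phosphogluconate dehydrogenase activity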). The note with it: recombinant 6PGD, NADPH absorbance 341 nm; at 10 µM; stronger effect = higher value.
Assay [3] is described as follows: differential killing of epithelial or mesenchymal cells, primary screen, imaging, PC-3E GFP, TEM4-18 mCherry, co-culture (AID 1345086;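 active = compounds killing one labelled cell type while sparing the other, by normalised counts and ratio limits, not self-fluorescent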;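 as to all read-outs here: cells exposed to compound for 72 h before imaging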;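 as to red/green cell ratio (normalised): normalised mesenchymal count divided by normalised epithelial count so high means epithelial killing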). To be noted: imaging cell counts, at 1 µM; for red/green cell ratio (normalised): actives lie on both sides, counts scaled to control wells, 1 = unselective.
The nature of assay [4]: sensitizers of A549 cells to miR-34 induction, primary screen, imaging, A549 dox-inducible miR-34, nuclei and caspase counts (AID 1347080;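 active = compounds whose cell count with miR-34 switched on is under 0.7 times the count with it off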). The note with it: A549 miR-34 inducible, Hoechst nuclei count, 48 h.
The nature of assay [5]: survival rescue of mitochondrial mutant cells in low glucose, primary screen, MELAS cybrids, Rieske KO mouse fibroblasts, CellTiter-Glo (AID 1508586;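 active = mean z-score across replicates of 1.96 or higher in either the MELAS or the Rieske mutant cell line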;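 also: z relative to plate mean and SD of compound and empty wells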).
The target in assay [6] is NAD(+) hydrolase SARM1 (Homo sapiens) (UniProt Q6SZW1). As to the kind of experiment: SARM1 TIR NADase inhibitors, cell lysate, NAD-Glo luminescence (AID 1508614;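 active = compound whose remaining NAD level is above about 45 nM, limit read from the data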;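 also: higher remaining NAD means stronger inhibition of SARM1 NADase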). To be noted: SAM-TIR HEK293T lysate NADase, at 1 µM, stronger effect = higher value.
Sequence of NAD(+) hydrolase SARM1 (Homo sapiens) (Q6SZW1 whole entry, looked up, the tested form may be a part): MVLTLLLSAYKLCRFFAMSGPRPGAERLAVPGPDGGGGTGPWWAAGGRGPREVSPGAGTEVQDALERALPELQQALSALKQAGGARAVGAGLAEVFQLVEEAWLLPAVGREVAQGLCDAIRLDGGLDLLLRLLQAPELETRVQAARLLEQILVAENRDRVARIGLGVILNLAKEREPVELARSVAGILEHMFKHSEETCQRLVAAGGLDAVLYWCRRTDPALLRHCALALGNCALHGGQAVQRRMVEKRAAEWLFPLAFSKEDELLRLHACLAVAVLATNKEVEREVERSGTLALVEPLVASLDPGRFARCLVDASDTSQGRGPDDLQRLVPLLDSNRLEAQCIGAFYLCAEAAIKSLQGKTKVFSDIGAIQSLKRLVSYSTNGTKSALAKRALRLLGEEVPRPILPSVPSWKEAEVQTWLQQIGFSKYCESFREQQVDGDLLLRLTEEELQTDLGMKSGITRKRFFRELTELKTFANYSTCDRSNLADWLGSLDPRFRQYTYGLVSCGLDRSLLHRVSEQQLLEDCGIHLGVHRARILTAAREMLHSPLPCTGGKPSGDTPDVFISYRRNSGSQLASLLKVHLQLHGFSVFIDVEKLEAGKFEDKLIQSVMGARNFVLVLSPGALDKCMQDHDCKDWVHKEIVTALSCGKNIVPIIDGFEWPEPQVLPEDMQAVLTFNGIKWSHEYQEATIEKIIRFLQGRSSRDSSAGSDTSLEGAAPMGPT
Assay [7] deals with Mitogen-activated protein kinase 7 (Homo sapiens) (UniProt Q13164). The assay can be described thus: ERK5 transactivation activators in reporter cells, primary screen, cell-based, HTS (AID 1508626;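 active = luciferase signal above three times the same-plate solvent-only control wells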;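 also: luciferase driven by Gal4-ERK5 fusion binding five Gal4 sites before minimal TATA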). The note with it: HeLa Gal4-ERK5 transactivation, 18 h, at 5 µM, stronger effect = higher value.
Sequence of Mitogen-activated protein kinase 7 (Homo sapiens) (Q13164 whole entry, looked up, the tested form may be a part): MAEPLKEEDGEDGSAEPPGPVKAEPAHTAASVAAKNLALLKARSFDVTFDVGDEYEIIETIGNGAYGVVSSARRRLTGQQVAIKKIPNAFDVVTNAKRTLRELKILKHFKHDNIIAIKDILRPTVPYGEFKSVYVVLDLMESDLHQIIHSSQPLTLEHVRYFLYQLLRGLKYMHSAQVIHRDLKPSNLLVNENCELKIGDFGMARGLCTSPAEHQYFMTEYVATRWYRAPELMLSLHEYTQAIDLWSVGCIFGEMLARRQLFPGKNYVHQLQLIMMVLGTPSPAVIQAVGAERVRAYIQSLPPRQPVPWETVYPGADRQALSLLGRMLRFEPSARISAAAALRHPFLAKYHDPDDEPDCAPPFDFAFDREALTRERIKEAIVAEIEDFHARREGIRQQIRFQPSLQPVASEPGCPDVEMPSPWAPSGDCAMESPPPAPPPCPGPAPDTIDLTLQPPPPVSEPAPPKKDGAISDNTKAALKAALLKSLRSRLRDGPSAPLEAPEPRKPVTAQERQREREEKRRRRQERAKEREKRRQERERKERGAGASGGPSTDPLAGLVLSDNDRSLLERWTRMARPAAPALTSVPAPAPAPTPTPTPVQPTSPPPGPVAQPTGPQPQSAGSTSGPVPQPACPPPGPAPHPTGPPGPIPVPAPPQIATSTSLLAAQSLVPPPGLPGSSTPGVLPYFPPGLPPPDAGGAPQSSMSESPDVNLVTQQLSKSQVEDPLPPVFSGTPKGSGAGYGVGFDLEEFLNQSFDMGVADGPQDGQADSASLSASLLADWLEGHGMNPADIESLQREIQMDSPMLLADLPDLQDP
The nature of assay [8]: circadian clock period modulators, cell-based, LOPAC library, luminescence reporter (AID 2774).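 Also: values are relative to mean of DMSO wells on each plate.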 To be noted: circadian reporter cells, at 7 µM, actives lie on both sides.
For assay [9], the system named is Hepatitis C virus NS3 helicase. As to the kind of experiment: HCV NS3 helicase inhibitors, primary screen, biochemical, fluorescence polarization, LOPAC1280 library (AID 687035; in the data active = inhibition above about 37%). The note with it: Purified HCV NS3 helicase, Cy5-dT15 ssDNA binding fluorescence polarization; stronger effect = higher value; concentration not given here.
The nature of assay [10]: phospholipid biosynthesis inhibitors in animal cells, primary screen, cell-based, LOPAC library, screen 4 (AID 1347384). The note with it: phospholipid biosynthesis inhibition screen, at 10 µM.
Assay [11] can be described thus: viability rescue of complex I mutant cybrids, primary screen, cell-based, galactose medium, ATP luminescence (AID 1645843;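 active = z-score of at least 1.8 in each of two replicates, scored against plate mean and spread of sample wells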;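 also: positive z means more ATP and so rescue of galactose-driven cybrid death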). To be noted: complex I mutant cybrid cells, 72 h, stronger effect = higher value.
A short description of assay [12]: polyglutamine-triggered caspase-3 activation inhibitors, cell-based (AID 1583). To be noted: polyglutamine-induced caspase-3 activation, cell assay; stronger effect = higher value;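 tested at 10 µM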.
Assay [13] can be described thus: suppressors of polyQ aggregation in yeast, 75Q-TubU reporter (AID 1593). The note with it: Yeast 75Q polyglutamine aggregation reporter.
Assay [14] in a line: rescue of polyQ-huntingtin neuronal dysfunction in worms, whole organism, C. elegans mechanosensory neurons, N-terminal huntingtin (AID 1599). The note with it: touch response, stronger effect = higher value.
A short description of assay [15]: inhibitors of mitochondrial cytochrome c release, biochemical, purified mitochondria (AID 1603).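 Also: mouse liver mitochondria challenged with calcium chloride; signal normalized to the plate average as 100%.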 The note with it: stronger effect = lower value.
The nature of assay [16]: inhibitors of polyQ protein aggregation (AID 1604). The note with it: polyglutamine-induced protein aggregation inhibition assay; stronger effect = higher value; tested at 2.5 µM.
Assay [17] can be described thus: enhancers of glutamate uptake in motor neurons, MN-1 cell line (AID 1612).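 Also: tested at 1 µM final; 0% = mean of DMSO vehicle wells on each plate; positive means more glutamate uptake than control and negative means less.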 The note with it: MN-1 motor neuron cells, stronger effect = higher value.
Assay [18] in a line: reducers of polyQ inclusions in PC12 cells, cell-based, NGF-treated PC12, GFPQ80 (AID 1614).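 Also: lower means fewer inclusions and 0 means no inclusions at all.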 To be noted: PC12 NGF-treated GFP-polyQ80 inclusion reduction.
Assay [19] in a line: suppressors of polyglutamine aggregation in yeast, 75Q-TubH (AID 1616). The note with it: S. cerevisiae 75Q-TubH polyglutamine aggregation suppression; stronger effect = higher value.
A short description of assay [20]: hESC survival regulators, cell-based (AID 493140).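 Also: cells exposed to compounds for four days before counting.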 To be noted: human embryonic stem cell survival screen; stronger effect = higher value.
Where [21] appears, read: measured here: epithelial PC-3E GFP cell survival.
Where [22] appears, read: measured here: mesenchymal TEM4-18 mCherry cell survival.
The mark [23] stands for this setting: stronger effect = lower value, cell number ratio, induced over uninduced.
Where [24] appears, read: measured here: relative caspase fold change +Dox/-Dox.
[25] abbreviates: measured here: total cells with miR-34 induction, stronger effect = lower value.
Setting [26] is: measured here: total cells without miR-34 induction.
[27] abbreviates: MELAS cybrid survival, CellTiter-Glo 48 h, stronger effect = higher value.
[28] abbreviates: Rieske KO mouse fibroblast survival, CellTiter-Glo 72 h.

Sequence of 6-phosphogluconate dehydrogenase, decarboxylating (Homo sapiens) (P52209 whole entry, looked up): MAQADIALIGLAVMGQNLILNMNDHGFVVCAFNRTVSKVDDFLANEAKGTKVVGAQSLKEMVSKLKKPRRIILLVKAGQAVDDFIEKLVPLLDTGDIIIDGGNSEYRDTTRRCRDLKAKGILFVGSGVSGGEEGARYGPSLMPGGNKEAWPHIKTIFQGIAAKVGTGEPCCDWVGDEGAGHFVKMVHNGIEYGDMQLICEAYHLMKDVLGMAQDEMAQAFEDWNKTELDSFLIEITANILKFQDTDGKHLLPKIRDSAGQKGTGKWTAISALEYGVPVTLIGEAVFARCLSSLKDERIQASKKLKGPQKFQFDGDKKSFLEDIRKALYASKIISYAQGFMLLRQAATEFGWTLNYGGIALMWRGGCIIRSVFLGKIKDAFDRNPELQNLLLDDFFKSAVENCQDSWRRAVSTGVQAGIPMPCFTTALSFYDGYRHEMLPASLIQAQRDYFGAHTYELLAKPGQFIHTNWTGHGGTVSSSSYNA

Turning to `Nc1nc(/C(=C/CC(=O)O)C(=O)N[C@@H]2C(=O)N3C(C(=O)O)=CCS[C@H]23)cs1`, in assay [1], the parasite load remaining is 145% (inactive) and 53% (inactive). Also, the viability in [1] was 95.5% and 96.5%. The inhibition in assay [2] is -3.19% (inactive). In addition, the red/green cell ratio (normalised) in assay [3] is 1.05 (inactive). The normalised cell number in assay [3] (setting [21]) amounted to 0.96; in [3] (setting [22]), 1. In addition, the fold change in assay [4] (setting [23]) is 0.926 (inactive); in [4] (setting [24]) it was 1.29. The values for the cell count in [4] (setting [25]) and in assay [4] (setting [26]) were 12000 and 13000, respectively. Besides, the z-score was -0.448 (inactive) in [5] (setting [27]) and -1.4 in [5] (setting [28]). Moreover, the remaining NAD in [6] is 10 nM (inactive). For the same compound, in assay [7], the luciferase signal is 40 AU (inactive).

On to `NC1(C(=O)O)CC1`, for which, in assay [8], the period change was -0.01 h (inactive). For the same compound, the inhibition was -2% (inactive) in assay [9] and -3.72% (inactive) in [2]. Besides, the red/green cell ratio (normalised) in [3] was 0.8 (inactive). Further, the normalised cell number in assay [3] (setting [21]) amounted to 1.07; in [3] (setting [22]), 0.86. The figures for the fold change in assay [4] (setting [23]) and in assay [4] (setting [24]) were 0.945 (inactive) and 1.33, respectively. For the same compound, the cell count in [4] (setting [25]) is 9670; in assay [4] (setting [26]), 10200. Moreover, the compound was classed as inactive in [10]. Besides, the luciferase signal in [7] was 60 AU (inactive). In [11], the z-score was 0.575 (inactive).

Regarding `NC(N)=NCCCCN=C(N)N`, the results for the inhibition in [12], in assay [9] and in [2] were 0.26%, -3% (inactive) and -2.55% (inactive), respectively. Besides, in assay [13], the score is 1.07. In assay [14], the rescue above control is -1.01. Also, the cytochrome c release ratio in [15] came out at 1.43. The inhibition of aggregation in [16] is 83.3%. Moreover, the glutamate uptake change in [17] turned out to be 11.5%. Also, the inclusion score in [18] is 2. For the same compound, the aggregation suppression score in [19] is 1.37. Further, the period change in assay [8] was 0.195 h (inactive). Besides, the survival in [20] is 5.58 (inactive). For the same compound, the parasite load remaining in [1] is 111% (inactive). In assay [1], the viability amounted to 108%. In addition, in assay [3], the red/green cell ratio (normalised) was 0.92 (inactive). Besides, the values for the normalised cell number in [3] (setting [21]) and in assay [3] (setting [22]) were 1.06 and 0.97, respectively. The fold change in [4] (setting [23]) is 0.968 (inactive) and 0.866 (inactive); in [4] (setting [24]) it was 0.983 and 0.933. Further, the cell count in [4] (setting [25]) is 9930 and 7710; in assay [4] (setting [26]) it was 10300 and 8910. Further, the call in [10] was inactive. In assay [7], the luciferase signal was 52 AU (inactive). The z-score in [11] is 0.645 (inactive).

Turning to `COc1cc(S(C)=O)ccc1-c1nc2ncccc2[nH]1` (stereo not drawn), the inhibition in assay [12] was 23%; in [2], 14% (inactive). The score in assay [13] was found to be 1.52. The rescue above control in assay [14] is 8.66. In [15], the cytochrome c release ratio amounted to 0.94. The compound also had an inhibition of aggregation in assay [16] of 3.24%. Further, the glutamate uptake change in assay [17] worked out at 3.5%. Further, the inclusion score in [18] was 2. This compound came in with an aggregation suppression score in assay [19] of 1.25. Also, the survival in [20] is 5.5 (inactive). The parasite load remaining in [1] is 107% (inactive). Besides, the viability in assay [1] was determined as 101%. Further, the red/green cell ratio (normalised) in assay [3] is 1.07 (inactive). Besides, the normalised cell number was 0.84 in assay [3] (setting [21]) and 0.9 in assay [3] (setting [22]). Also, the fold change in assay [4] (setting [23]) is 0.851 (inactive); in assay [4] (setting [24]), 1.41. Besides, the cell count in assay [4] (setting [25]) stood at 7350; in assay [4] (setting [26]), 8630. Besides, the z-score was -0.22 (inactive) in [5] (setting [27]) and 0.17 in assay [5] (setting [28]). In addition, in assay [7], the luciferase signal is 48 AU (inactive).

On to `Oc1cc(O)c2c(c1)O[C@H](c1ccc(O)c(O)c1)[C@@H](O)C2`, for which the inhibition is 23.8% in [12], 0% (inactive) in [9] and 13.7% (inactive) in assay [2]. The compound further returned a score in assay [13] of 1.24. For the same compound, the rescue above control in [14] is -5.75. Further, in assay [15], the cytochrome c release ratio was 0.5. The compound also had an inhibition of aggregation in [16] of 63.2%. Also, in [17], the glutamate uptake change amounted to 14.1%. The inclusion score in assay [18] worked out at 2. In [19], this compound displayed an aggregation suppression score of 1.05. Also, the period change in assay [8] was 0.07 h (inactive). In addition, the survival in [20] was 6.17 (inactive) and 8.75 (inactive). Further, in assay [1], the parasite load remaining is 116% (inactive). For the same compound, the viability in assay [1] was 105%. Besides, the red/green cell ratio (normalised) in assay [3] is 1.12 (inactive). Also, the normalised cell number in assay [3] (setting [21]) turned out to be 1.02; in assay [3] (setting [22]), 1.15. Moreover, the fold change in assay [4] (setting [23]) is 0.974 (inactive) and 0.863 (inactive) and 0.997 (inactive); in assay [4] (setting [24]), 2.1 and 1.09 and 0.901. Also, the cell count was 10300 and 8130 and 5640 in assay [4] (setting [25]); 10500 and 9420 and 5660 in assay [4] (setting [26]). Also, the compound was classed as inactive in assay [10]. Further, the remaining NAD in [6] was 10 nM (inactive). Further, in [7], the luciferase signal was 24 AU (inactive). Besides, in assay [11], the z-score was -0.355 (inactive).
